Source: PubChem BioAssay (several laboratories)
In the library only some 2.7% were active in any assay of this set; here they are far more common.
proKLK7 act – proKLK7 (human) activation, primary screen; P49862; purified proKLK7, EDANS-DABCYL substrate fluorescence; 100% is mature enzyme control, 0% vehicle; activation, % at 7 µM; 370,000 compounds, 0.9% hits; AID 652039;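 active means activation above the mean of all tested compounds plus 3 SD, computed per campaign excluding outliers beyond control limits, cut at about 13% in these data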
Target sequence (P49862 whole entry, looked up): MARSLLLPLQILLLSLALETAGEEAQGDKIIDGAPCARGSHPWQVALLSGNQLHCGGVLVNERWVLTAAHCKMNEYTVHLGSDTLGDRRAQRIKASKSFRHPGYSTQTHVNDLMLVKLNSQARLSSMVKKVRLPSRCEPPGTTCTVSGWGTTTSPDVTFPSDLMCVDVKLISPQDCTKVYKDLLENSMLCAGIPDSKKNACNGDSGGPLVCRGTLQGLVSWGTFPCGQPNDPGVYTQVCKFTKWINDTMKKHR
PfG6PD inh – PfG6PD (Plasmodium falciparum) enzyme inhibition; AID 504690; 350,000 compounds, 0.78% hits; inhibition, % at 20 µM; PfGluPho enzyme, NADPH resazurin-diaphorase fluorescence;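 active means inhibition reaching at least a set limit at 20 µM in the primary screen, cut at about 59% in these data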
Neddyl block – inhibitors of human cullin neddylation. 360,000 compounds, 0.58% hits. TR-FRET cullin neddylation, biochemical. calls only at 25 µM. P61081+Q13564. AID 651699; in the data active means inhibition above about 36%
FAS TE block – FAS thioesterase (human) inhibition | P49327 | recombinant FAS-TE, OMFH fluorogenic substrate, fluorescence endpoint | inhibition, % at 15 µM | 360,000 compounds, 0.67% hits | AID 602261;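 active means compounds whose normalised, plate-corrected inhibition of enzyme fluorescence in the single-dose primary screen is 50% or more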
Numbers stand for hits; i = inactive; nt = not tested or not shown; + = active, no number.

SMILES | proKLK7 act | PfG6PD inh | Neddyl block | FAS TE block
CC(C)(C)c1ccc(C(=O)N2CCN(c3ccc(N4CCOCC4)nn3)CC2)cc1 | i | i | + | i
CCOC(=O)[C@]12CCCCC/C=C\1N(Cc1ccc(OC)cc1)C(=O)[C@H]2CC(=O)NCCC(C)C | i | nt | nt | nt
CCc1nc2ccccc2n1Cc1ccc(OC)c(OC)c1 | i | i | i | i
COc1ccc(Cn2c(NC(=O)c3ccccc3)nc(Cc3ccccc3)c2-c2ccccc2)cc1 | i | nt | nt | nt
Cc1cc(=O)oc2cc(OCC(=O)N3CCN(c4ccccc4)CC3)ccc12 | i | i | i | i
O=c1cc(C(F)(F)F)[nH]c2ccc(C(F)(F)F)cc12 | i | i | i | i
Cc1ccc(O)c(CNc2cnc3ccccc3c2)c1 | i | i | + | i
O=C(/C(N=Nc1cccc([N+](=O)[O-])c1)=C(/O)c1ccc(Br)cc1)C(F)(F)F | nt | nt | i | 64
Cc1ccc(CC(=S)N2CCOCC2)cc1 | i | i | i | i
O=c1c(-c2ccccc2)c(O)c2cccc3c2n1CCC3 | i | i | + | i
CCOC(=O)C1(C(=O)OCC)Cc2c([nH]c3ccccc23)[C@]2(N1)C(=O)N(C)c1ccc(Br)cc12 | i | nt | nt | nt
COCCOCCn1c(CCCO)nc2ccccc21 | i | i | i | i
CN(C)c1ccc(C=c2c3ccccc3n3c2cc(-c2ccccc2)[n+]3C)cc1 | i | i | i | i
O=C(CN(C(=O)OCC1c2ccccc2-c2ccccc21)[C@@H](Cc1ccccc1)C(=O)O)OCc1ccc(C(=O)NCc2ccccc2)cc1 | i | nt | nt | nt
Cc1c(N=C2C=CC(=O)c3ccccc32)c(=O)n(-c2ccccc2)n1C | i | 86.3 | i | i
O=C(C[n+]1ccc(CCSc2ccc(F)cc2)cc1)c1ccccc1 | nt | 70.2 | i | i
CC(=O)Nc1cncc(-c2ccccc2C(C)=O)n1 | i | nt | i | i
S=c1[nH]nc(-c2n[nH]c3c2CCC3)n1/N=C/C=C/c1ccco1 | i | i | + | i
COc1cc(/C=N/NC(=O)c2cc3c(ccc4ccccc43)o2)cc(OC)c1O | i | nt | + | i
c1ccc(CNc2nc(NCc3ccccc3)c3sccc3n2)cc1 | i | nt | i | i
Cc1ccc(C(=O)NC(C)CCc2ccccc2)cc1[N+](=O)[O-] (stereo not given) | i | i | i | 74
CC(C)c1ccc(S(=O)(=O)/N=C2/C=C(Sc3ncn[nH]3)C(=O)c3ccccc32)cc1 | nt | 104 | i | i
CN(CCCn1cnc2c(OCc3ccccc3)ncnc21)Cc1ccco1 | i | i | i | i
COc1ccc(NC(=O)CSc2ncnc3scc(-c4ccc(C)cc4)c23)cc1OC | i | nt | nt | nt
O=C(/C=C(\Nc1ccccc1)c1ccccc1)c1ccccc1 | i | nt | nt | nt
SMILES | proKLK7 act | PfG6PD inh | Neddyl block | FAS TE block
COc1cc(N/N=C/c2ccc(N(C)C)cc2)ncn1 | i | i | + | i
Cc1cc(-c2nsc(=O)o2)c(S(C)(=O)=O)s1 | i | 68 | i | i
COCc1cc(C)c(C#N)c(=S)[nH]1 | nt | 69.7 | i | i
Cc1cc(N)ccc1-n1c(C)ccc1C | i | 59 | i | i
C[C@H](O)[C@@H]1CN2CCc3c([nH]c4ccccc34)[C@@H]2C[C@@H]1N(C)C(=O)Nc1cc(Cl)cc(Cl)c1 | i | i | i | i
O=C(CSc1nnc(-c2cnccn2)n1-c1ccccc1)Nc1ccc2c(c1)OCCO2 | i | nt | nt | nt
CCOC(=O)CSc1nc2ccc(Nc3nc(N4CCOCC4)nc(N4CCOCC4)n3)cc2s1 | i | i | i | 54
C#CCOCCOCCOCCNc1nc(N2CCN(C(=O)CCCCCCCCCCNC(=O)Cn3cc(CCCCCN)nn3)CC2)nc(N2CCN(C(=O)CCCCCCCCCCNC(=O)Cn3cc(CCCCCN)nn3)CC2)n1 | nt | 77 | i | i
Cn1cc(-c2ccccc2C(N)=O)c(=O)c2cc(Cl)ccc21 | i | i | i | i
CC(=O)Nc1nc2ncccn2c1-c1ccccc1 | i | nt | nt | nt
Cc1cc(=O)oc2c(CN(CC(C)C)CC(C)C)c(O)ccc12 | 34.8 | i | nt | nt
Cc1cccc(N2C(=O)N3[C@H](c4ccc(Cl)cc4)[C@@H]4C(=O)N(C5CCCCC5)C(=O)[C@@H]4[C@]3(Cc3ccc(Cl)cc3)C2=O)c1 | nt | i | i | 94
Cc1cc(C(=O)COC(=O)c2cc(O)c3ccccc3c2O)c(C)n1CC1CCCO1 (stereo not given) | nt | 78.4 | i | i
N#C[C@@H]1N[C@H](CO)[C@@H]1c1ccccc1 | i | nt | nt | nt
C/C(=N\NC(=O)c1nnn(-c2nonc2N)c1CN1CCCCC1)c1ccccc1O | i | i | + | i
CNc1ccc2ncc(-c3ccc(OC)c(OC)c3)n2n1 | 45 | nt | nt | i
CCn1c(SCC(=O)Nc2ccc3c(c2)c2ccccc2n3CC)nnc1-c1ccco1 | i | 75.8 | i | i
COc1cc(-c2nc(C(=O)NC3CCN(Cc4ccccc4)CC3)cc3c2[nH]c2ccccc23)cc(OC)c1OC | nt | i | i | 77
Cc1ccccc1Cn1cc(CN2[C@@H](C)COc3cc(Br)ccc3S2(=O)=O)nn1 | i | nt | nt | nt
C=CC(=O)Nc1cccc(Oc2ncnc3[nH]cc(-c4cnc5ccccc5c4)c23)c1 | i | i | i | i
Cc1cc(C)cc(N=Cc2ccc([N+](=O)[O-])s2)c1 | i | 62.4 | i | i
[O-]/[N+](=C\c1ccncc1)c1ccc(Br)cc1 | nt | 91.0 | i | i
O[C@@H]1[C@@H](O)[C@H](n2c3ccc(Cl)cc3c3ccc4c5cc(Cl)ccc5[nH]c4c32)OC[C@H]1O | i | nt | nt | nt
CC(C)OC(=O)/C(=C\c1ccc2c(c1)c1ccccc1n2C)NC(=O)c1ccccc1 | i | i | + | i
COC(=O)[C@]12C[C@H](CC(=O)NCCCCc3ccccc3)C(=O)N(CCc3ccc(OC)c(OC)c3)C1=C[C@H](C(C)C)O[C@@H]2C1CC1 | i | nt | nt | nt
SMILES | proKLK7 act | PfG6PD inh | Neddyl block | FAS TE block
O=C(Cc1c(F)cccc1Cl)Nc1cccc(S(=O)(=O)NC2=NCCCCC2)c1 | i | i | i | i
CNc1nc(Oc2cccc(NC(C)=O)c2)c2sccc2n1 | i | nt | i | i
CC(C)CSc1ncccc1-c1nc2ccccc2[nH]1 | i | nt | nt | nt
O=C1C2C3c4ccccc4C(c4ccccc43)[C@@H]2C(=O)N1c1nc(-c2ccccc2)cs1 (stereo not given in full) | i | i | i | 52.5
CCOC(=O)CSc1nc(C)c2cc(OC)ccc2n1 | i | i | i | i
Cc1ccc(C)c(S(=O)(=O)Nc2cc(SCC(=O)O)c(O)c3ccccc23)c1 | nt | 103.7 | i | i
CCc1c(C)[nH]c2ccc(OC)cc2c1=S | i | 66.7 | i | i
COc1ccc(CNC(=O)C(c2ccco2)N(C(=O)c2snc(C(N)=O)c2N)c2ccccc2OC)cc1 (stereo not given) | i | i | + | i
